# Compound activity: PubChem BioAssay, National Center for Advancing Translational Sciences (NCATS)
# ELG1 repair inh = ELG1-dependent DNA repair inhibition | HEK293T ELG1-luciferase reporter, luminescence, 16 h; DNA damage induced by 5-fluorouridine | Potency, µM (series often up to 46.1 µM), for the others: at the top dose activity change, negative = inhibition, most hits filed as inhibitors | 330,000 tested, 2.3% active | AID 504467; further: potency means the concentration at half of the fitted maximal effect; nearly all actives have a fitted effect of over 55% in size
#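 Quantitative HTS, concentration-response format. 2,000 cells/well co-treated with 5-fluorouridine and compound, 16 hr in 5% CO2 at 37 °C; ONE-Glo luminescence read after 30 min.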
# IL-1B inflam inh = inhibitors of inflammasome signaling (IL-1 beta secretion). 360,000 tested, 4.7% active. activity change, % at 57.5 µM. AID 743279. THP-1 LPS/ATP IL-1B secretion, AlphaLISA, 16 h; hits give low values; in the data active means activity change below about -50%; inconclusive means mostly about -30% to -49%
#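 Secreted IL-1B measured by AlphaLISA bead assay after 16 h compound exposure of THP-1 cells; compounds (final up to 57.5 uM) added 1 h before LPS (250 ng/mL) and ATP (1.25 mM) stimulation; lower signal means less secretion.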
# DT40 TDP1 no CPT = qHTS for Inhibitors of human tyrosyl-DNA phosphodiesterase 1 (TDP1): qHTS in cells in absence of CPT | DT40 Tdp1-/- hTDP1 cells, no CPT, ATP luminescence, 48 h | Potency, µM (doses to about 46.2 µM), for inactives: top-dose activity change, negative = growth inhibition, hits mostly inhibitors | 420,000 tested, 15% active | AID 686978, 2013; further: potency means the concentration at half of the fitted maximal effect; nearly all actives have a fitted effect of over 55% in size
#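 Readout: luminescence from CellTiter-Glo after 30 min in the dark at RT. Cells: DT40 Tdp1-/- with stable hTDP1, 400/well. Exposure: compounds alone, ≥48 hr, 37 °C.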
# TDP1 inh = TDP1 (human) enzyme inhibition; recombinant TDP1, AlphaScreen DNA substrate cleavage; Q9NUW8; Potency, µM (series often up to 130 µM), for the others: at the highest dose activity change, negative = inhibition, actives largely listed as inhibitors; 350,000 tested, 0.28% active; further: potency means the concentration at half of the fitted maximal effect; nearly all actives have a fitted effect of over 40% in size
# Target sequence (Q9NUW8 whole entry, looked up): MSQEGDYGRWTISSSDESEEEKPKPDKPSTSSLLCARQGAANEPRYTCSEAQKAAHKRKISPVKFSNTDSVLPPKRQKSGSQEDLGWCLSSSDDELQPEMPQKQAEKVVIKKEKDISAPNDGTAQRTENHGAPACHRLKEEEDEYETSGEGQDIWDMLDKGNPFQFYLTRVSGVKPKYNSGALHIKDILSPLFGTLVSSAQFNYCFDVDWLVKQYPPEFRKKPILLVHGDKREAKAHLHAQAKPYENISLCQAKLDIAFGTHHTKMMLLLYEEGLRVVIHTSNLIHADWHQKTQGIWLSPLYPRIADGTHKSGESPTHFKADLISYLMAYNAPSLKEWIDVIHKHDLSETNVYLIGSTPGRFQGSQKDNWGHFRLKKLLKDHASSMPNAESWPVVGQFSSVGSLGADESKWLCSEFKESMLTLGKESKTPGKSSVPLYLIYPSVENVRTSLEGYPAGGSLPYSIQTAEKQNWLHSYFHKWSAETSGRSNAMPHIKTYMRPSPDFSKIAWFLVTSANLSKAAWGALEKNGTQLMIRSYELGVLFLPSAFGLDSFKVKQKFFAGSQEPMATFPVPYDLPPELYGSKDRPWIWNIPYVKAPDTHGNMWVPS
#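 Tdp1 1 nM final; 15 min RT w/ cpd; substrate 15 nM, 5 min; beads 10 ug/ml, 10 min; AlphaScreen read. Neg ctrl: no enzyme.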
# TDP1 cell CPT = growth inhibition of DT40 Tdp1-/-;hTDP1 cells with camptothecin (screen for TDP1 inhibitors); chicken DT40 Tdp1-/-;hTDP1 cells + 20 nM CPT, ATP luminescence, 48 h; Potency, µM (doses to about 46.2 µM), for the others: top-dose activity change, negative = growth inhibition, actives largely listed as inhibitors; 420,000 tested, 12% active; AID 686979; further: potency means the concentration at half of the fitted maximal effect; nearly all actives have a fitted effect of over 55% in size
#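 Chicken DT40 Tdp1-/- cells stably complemented with human TDP1 were seeded at 400 cells/well in medium containing 20 nM camptothecin, exposed to pin-transferred compounds, and grown at 37 °C for at least 48 hr. Viability was read as ATP luminescence.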
# Giardia kill = kills Giardia lamblia; AID 540267; activity change, % at 7.66 µM, hits read low; Giardia lamblia trophozoite viability; 340,000 tested, 0.15% active; in the data active means activity change below about -80%; inconclusive means between about -30% and that limit;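 further: parasites exposed to compound for two days anaerobically before the ATP read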
#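 Killing of trophozoites was scored by loss of ATP luminescence after a 48 hrs anaerobic exposure to compounds at 37 deg C, using 100 cells per well.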
# * hit, by the source's call; ? = inconclusive; / = no result given; [ ] = another dose, or the depositor's remark. A selection: hits, their analogues and other compounds. The true share with any hit is near 19%. Unless noted, the call rests on the fitted dose curve; in most records, active means well fitted curve in the direction sought with a large enough effect; inconclusive means small, poorly fitted or top-dose-only effect, or another doubt; inactive means no such curve, though single readings can be large; an effect the other way counts as inactive or inconclusive. On the % scale 0 is the no-effect control and ±100 the full control effect.
SMILES,ELG1 repair inh,IL-1B inflam inh,DT40 TDP1 no CPT,TDP1 inh,TDP1 cell CPT,Giardia kill
CN(C)CCCN(C(=O)c1ccc([N+](=O)[O-])s1)c1nc2cc3c(cc2s1)OCCO3,?,-95.7*,3.26µM*,8.4%,2.91µM*,3.7
CC1(C(=O)Nc2ccc3c(c2)OCO3)CCN1C(=O)CCc1ccc(Cl)cc1Cl (stereo not given),/,-2.8,?,/,?,/
O=C(Nc1cccnc1)c1ccc(Cl)c(S(=O)(=O)N2CCCCCC2)c1,20.6µM*,-21.1,?,5.7%,?,0.2
COc1ccc2nc(NC(=S)N(C)C)sc2c1,?,94.7,4.61µM*,11.6%,4.61µM*,-17.7
COc1ccccc1C#Cc1ccc2c(=O)c3ccccc3n(C)c2c1,?,24.4,?,/,?,-10.6
Cc1ccc(OC(C)C(=O)N(C)Cc2ccccc2)c([N+](=O)[O-])n1 (stereo not given),4.7%,22.6,8.3%,4.7%,-6.5%,?
CC1CCN(CCc2nc3cc(NC(=O)COc4ccc([N+](=O)[O-])cc4)ccc3n2C)CC1,-15.6%,-101.2*,?,3.6%,16.4µM*,-1.8
Cc1ccc(C(=O)Nc2ccsc2C(=O)O)cc1,?,-27.6,14.6µM*,/,?,-17.3
COc1ccc(N(C(=O)COc2cccc(C)c2)S(=O)(=O)c2ccc(C)cc2)cc1,13.9%,15.8,-28.0%,0.0%,18.4µM*,-3.4
COc1ccc2nc(NS(=O)(=O)c3ccc(C)cc3)c(Nc3cc(Cl)ccc3OC)nc2c1,/,/,23.1µM*,-1.3%,?,/
C[C@H](NC(=O)c1nc[nH]c1C(=O)NCc1ccccc1)C(=O)OC(C)(C)C,-4.4%,-8.4,?,7.7%,?,5.7
CCOC(=O)c1ccccc1NC(=O)CN(c1ccccc1)S(=O)(=O)c1ccc(OCC)cc1,/,/,14.6µM*,/,23.1µM*,/
COc1ccc2[nH]c(=O)c(CN(C(=O)c3cccnc3)c3ccc(C)c(C)c3)cc2c1,?,-14.1,?,/,11.6µM*,-23.2
Cc1cc(C)nc(N2CCC(CNC(=O)CCc3ccccc3)CC2)n1,-14.9%,33.4,20.6µM*,6.3%,?,8.6
CC(CNC(=O)Cn1c(-c2cccs2)cc2cc(Cl)ccc21)c1ccccc1 (stereo not given),/,/,?,-1.2%,?,/
COc1cc(Br)cc(CN2CCN(C=O)CC2)c1O,-1.7%,4.5,?,2.3%,25.9µM*,-3.6
COc1ccc(NC(=O)c2ccc3c(=O)n4nc(Nc5cc(C)ccc5C)sc4nc3c2)cc1,/,/,5.8µM*,2.8%,6.51µM*,/
CCN(CC)CCN1C(=O)C2C(C(=O)Nc3ccc(C(C)C)cc3)C3C=CC2(O3)C1C(=O)NC1CCCCC1 (stereo not given),?,-14.0,-23.4%,-5.6%,1.4%,13.3
Cc1cccc(C)c1OCc1nc2ccccc2c(=O)n1/N=C/c1ccc(OCC(=O)O)cc1,1.8%,6.4,?,-2.6%,-25.5%,-9.6
COc1cccc(CNc2cccc3cccnc23)c1O,?,3.7,?,3.3%,?,-8.0
COc1ccc(CCN(C)C(=O)c2cc(S(=O)(=O)NCc3ccccc3)ccc2C)cc1OC,8.2µM*,-13.2,?,-0.4%,?,10.7
CCC/C(=C1/c2ccccc2C(=O)N1c1ccccc1)c1ccc2c(c1)OCO2,5.5%,-6.4,?,-11.4%,?,3.4
CCOc1ccc2oc(C(=O)NNC(=O)c3csc(N4CCOCC4)n3)c(C)c2c1,-12.6%,21.5,-20.2%,3.5%,-8.6%,4.8
CCOC(=O)c1ccccc1NC(=O)CN(c1ccccc1OC)S(=O)(=O)c1ccc(C)cc1,/,/,11.6µM*,4.7%,?,/
Cn1c2ccccc2c(=O)c2cc(C#CC3=CCCCC3)ccc21,?,0.0,18.4µM*,-5.5%,7.31µM*,-16.3
SMILES,ELG1 repair inh,IL-1B inflam inh,DT40 TDP1 no CPT,TDP1 inh,TDP1 cell CPT,Giardia kill
CCOc1ccccc1N(CC(=O)N1CCN(Cc2ccccc2)CC1)S(=O)(=O)c1ccccc1,/,-5.3,8.2µM*,/,23.1µM*,/
COc1ccc(C(=O)N=C2SC3CS(=O)(=O)CC3N2c2ccc(N(C)C)cc2)cc1OC (stereo not given),?,-28.4,-14.4%,-2.6%,-21.2%,-1.5
COc1cccc(NC(=O)Cc2ccc(NC(=O)N3CCCCc4ccccc43)cc2)c1,/,/,?,2.8%,?,/
Cc1ccccc1-n1c(SCc2cc(=O)n3ccccc3n2)nc2[nH]ncc2c1=O,2.2%,-0.2,-27.3%,9.4%,?,-6.9
CC(=O)N1CCOc2cc(S(=O)(=O)NCc3ccccc3Cl)c(C)cc21,/,/,-15.0%,-2.6%,2.9%,/
COc1ccc(OC)c(NS(=O)(=O)c2ccc(SC)cc2)c1,?,36.0,16.4µM*,0.0%,9.2µM*,-9.8
Cc1cc(C)nc(Sc2c(C)nn(-c3ccccc3)c2C)n1,-13.0%,6.5,20.6µM*,1.0%,?,-3.2
CC(C)(C)N1C(=O)[C@H]2[C@@H]3[C@H](O)C=CC(=O)[C@H]3CC[C@H]2C1=O,/,/,/,7.9%[21 µM],/,/
COc1nnc(-c2ccc(N3CCCCC3)c(NC(=O)c3ccc(Cl)cc3)c2)c2ccccc12,/,/,-7.2%,0.0%,-16.5%,/
O=C(CCCOc1ccc(Cl)cc1Cl)N/N=C\C1CCCCC1,-4.9%,-50.5*,-7.5%,3.4%,-17.2%,16.1
O=C(NCC1CCCO1)c1cc2c([nH]c3ccccc32)c(-c2cccc(Br)c2)n1 (stereo not given),?,?,2.91µM*,/,2.59µM*,-3.3
CCCCCCCCNc1ncnc2ccccc12,?,-60.6*,0.259µM*,1.1%,0.291µM*,4.7
Cc1cc(C(=O)Nc2ccc(Cl)cc2)c2c(C)nn(-c3ccccc3)c2n1,/,/,?,0.9%,9.2µM*,/
CCOC(=O)c1ccc(-n2c(CCC(=O)O)ccc2-c2ccccc2)cc1O,/,/,-24.8%,7.4%,-22.3%,/
CN(C)c1ccnc2c[cH-]cc12.[Fe].c1ccc(-[c-]2[c-](-c3ccccc3)[c-](-c3ccccc3)[c-](-c3ccccc3)[c-]2-c2ccccc2)cc1 (stereo not given),?,-0.5,3.66µM*,9.5%,5.17µM*,-12.7
Cc1cc(C=O)c(C)n1-c1ccc(N2CCOCC2)cc1,-7.9%,?,?,2.5%[56.1 µM],?,3.9
COc1ccc(NS(=O)(=O)c2cc([N+](=O)[O-])ccc2N/N=C\c2c(C)[nH]c3ccccc23)cc1,-3.6%,-1.2,?,0.5%,16.4µM*,-11.7
CC(C)(CNC(=O)c1cc([N+](=O)[O-])ccc1N1CCC(Cc2ccccc2)CC1)N1CCOCC1,20.6µM*,-56.6*,?,4.5%,?,-11.2
COc1cc(NC(=O)c2cc3c(=O)oc4ccc(C)cc4c3s2)cc(OC)c1OC,/,/,-7.5%,6.9%,-2.2%,/
